# Experimental data published in the supplement of paper PMC8285479.
# Counter-ions that a name gives are not always drawn. ± gives the standard deviation of the averaged measurements. In all, about 1,900 compounds were measured (“normalised cell viability (NPI; 0 = phenylarsine oxide control, 1 = DMSO control)”: median about 1, lowest 2% from about 0.039 on). The sample holds the lowest values, similar compounds and a random draw of the others, so the mix is not that of the screen.
# System: NCI-H1944
# Experiment: normalised cell viability (NPI; 0 = phenylarsine oxide control, 1 = DMSO control) (fraction of DMSO control); NCI-H1944 is a non-small cell lung cancer line; higher = more viable cells (less compound toxicity)
# Details: 6 days
# [1] = glucocorticoid arm: hydrocortisone 2.75 uM co-treatment, compound 1 µM
# [2] = glucocorticoid arm: hydrocortisone 2.75 uM co-treatment, compound 5 µM
# [3] = glucocorticoid arm: hydrocortisone 2.75 uM pre-treated 2 days and continued, compound 1 µM
# [4] = glucocorticoid arm: hydrocortisone 2.75 uM pre-treated 2 days and continued, compound 5 µM
# [5] = glucocorticoid arm: vehicle, compound 1 µM
# [6] = glucocorticoid arm: vehicle, compound 5 µM
# 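Note: CTB read-out in 384-well plates, triplicate wells, NPI normalised per plate against 1 µM phenylarsine oxide (0) and 0.1% DMSO (1) controls.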
SMILES,normalised cell viability [1],normalised cell viability [2],normalised cell viability [3],normalised cell viability [4],normalised cell viability [5],normalised cell viability [6]
O=c1[nH]c(=O)n([C@H]2C[C@H](O)[C@@H](CO)O2)cc1/C=C/Br [(E)-5-(2-Bromovinyl)-2'-deoxyuridine],1.013 ± 0.0058,1.01 ± 0.01,1.003 ± 0.0061,1.015 ± 0.0071,0.9783 ± 0.0055,0.9897 ± 0.0049
C[C@H](NC(=O)/C(C#N)=C/c1cccc(Br)n1)c1ccccc1,1.01 ± 0.012,1.06 ± 0.032,1.02 ± 0.017,1.048 ± 0.0075,0.9985 ± 0.0098,0.0147 ± 0.011
CCC[C@H](NC(=O)/C(C#N)=C/c1cccc(Br)n1)c1ccccc1,1.017 ± 0.0058,0.726 ± 0.1,1.02 ± 0.01,1.09 ± 0.025,0.996 ± 0.0046,0.339 ± 0.026
C[C@@H](NC(=O)/C(C#N)=C/c1ccc(O)c(O)c1)c1ccccc1 [Tyrphostin AG 527],1.013 ± 0.0058,0.9963 ± 0.0038,0.879 ± 0.22,0.999 ± 0.011,1.003 ± 0.0058,1.003 ± 0.0061
CN/C(=N\c1ccc(C2=NNC(=O)CC2C)cc1)NC#N (configuration not stated),0.9943 ± 0.0046,0.992 ± 0.018,0.875 ± 0.22,0.9957 ± 0.0051,0.995 ± 0.005,0.997 ± 0.0052
CCN1C(=CC(C)=O)Sc2ccc(OC)cc21,0.982 ± 0.01,0.823 ± 0.013,0.994 ± 0.017,0.839 ± 0.021,1.01 ± 0.01,0.983 ± 0.017
Cc1cc(N2CCOCC2)cc2[nH]c(-c3c(NCC(O)c4cccc(Cl)c4)cc[nH]c3=O)nc12 (configuration not stated),0.277 ± 0.0085,0.205 ± 0.011,0.3733 ± 0.0021,0.267 ± 0.0095,0.753 ± 0.051,0.263 ± 0.036
CCCCCCCCCCCCCCCC(=O)NCC(COP(=O)([O-])OCC[N+](C)(C)C)OCC (racemic) [rac-2-Ethoxy-3-hexadecanamido-1-propylphosphocholine],1.01 ± 0.01,1.09 ± 0.023,1.007 ± 0.0058,1.113 ± 0.0058,1.013 ± 0.0058,1.02 ± 0.011
CN1CCC[C@@H]1Cc1c[nH]c2ccc(CCS(=O)(=O)c3ccccc3)cc12 [Eletriptan HBr],1.013 ± 0.0058,1.03 ± 0.015,1.01 ± 0.01,1.02 ± 0.021,1.002 ± 0.0067,1.002 ± 0.0072
COc1ccc(NC(=O)c2ccc(-c3ccc(-c4noc(C)n4)cc3C)cc2)cc1N1CCN(C)CC1,1.006 ± 0.0063,0.000294 ± 0.00029,1.02 ± 0.01,0.00887 ± 0.01,0.9987 ± 0.0023,0.000181 ± 0.0015
COc1ccccc1N1CCN(CCCCNC(=O)c2ccc3ccccc3c2)CC1,0.9887 ± 0.0098,0.984 ± 0.026,0.998 ± 0.014,0.988 ± 0.032,0.9913 ± 0.0029,0.961 ± 0.033
CCCCCCCCCCCCCCCc1cccc(O)c1C(=O)O [Anacardic acid],1 ± 0.015,1.02 ± 0.0063,1.01 ± 0.012,1.02 ± 0.022,1 ± 0.024,1.01 ± 0.019
S=C(S)N1CCCC1 [Ammonium pyrrolidinedithiocarbamate],1 ± 0.015,0.994 ± 0.024,1.01 ± 0.018,1.004 ± 0.01,1.002 ± 0.0076,0.416 ± 0.095
N=c1ccn2c(n1)O[C@H]1[C@H](O)[C@@H](CO)O[C@H]12 [Ancitabine hydrochloride],0.16 ± 0.012,0.103 ± 0.012,0.652 ± 0.079,0.211 ± 0.0064,0.0511 ± 0.0082,0.0465 ± 0.00057
CS(=O)(=O)N1CCc2c(-c3cnc(N)nc3)nc(N3CCOCC3)nc21,0.528 ± 0.021,0.513 ± 0.01,0.552 ± 0.058,0.627 ± 0.034,0.491 ± 0.024,0.651 ± 0.064
Nc1cc(C(F)(F)F)c(-c2cc(N3CCOCC3)nc(N3CCOCC3)n2)cn1,0.6 ± 0.048,0.203 ± 0.0045,0.713 ± 0.038,0.411 ± 0.029,0.613 ± 0.059,0.0297 ± 0.0061
FC(F)c1nc2ccccc2n1-c1nc(N2CCOCC2)nc(N2CCOCC2)n1,0.649 ± 0.029,0.627 ± 0.013,0.603 ± 0.038,0.702 ± 0.054,0.691 ± 0.048,0.831 ± 0.028
CSc1nc(N)c2ncn([C@@H]3O[C@H](COP(=O)(O)OP(=O)(O)O)[C@@H](O)[C@H]3O)c2n1 [2-Methylthioadenosine diphosphate trisodium],1.007 ± 0.0058,1.02 ± 0.026,1.01 ± 0.012,1.06 ± 0.082,0.9917 ± 0.0072,1 ± 0.017
C[C@@H]1C(=O)O[C@H]2C[C@@]34[C@H]5C[C@@H](C(C)(C)C)[C@]36[C@@H](OC(=O)[C@@H]6O)O[C@@]4(C(=O)O5)[C@]21O [Ginkgolide A],0.9947 ± 0.0084,0.986 ± 0.01,0.994 ± 0.016,0.997 ± 0.02,1.002 ± 0.0072,0.9947 ± 0.0051
CCc1c(C(=O)NCCc2ccc(N3CCCCC3)cc2)[nH]c2ccc(Cl)cc12,1.01 ± 0.018,0.993 ± 0.021,1.027 ± 0.0058,0.999 ± 0.011,1 ± 0.0095,0.982 ± 0.012
NCC=CC(=O)O (stereo in doubt) [cis-4-Aminocrotonic acid],0.992 ± 0.0092,0.993 ± 0.015,0.9857 ± 0.0042,0.9765 ± 0.0092,0.973 ± 0.0079,0.9753 ± 0.0086
C[C@H]1C[C@H]2[C@@H]3CCC4=CC(=O)C=C[C@]4(C)[C@@]3(Cl)[C@@H](O)C[C@]2(C)[C@@]1(O)C(=O)CO [Beclomethasone],0.998 ± 0.0017,1.02 ± 0.01,1.01 ± 0.01,1,0.803 ± 0.031,0.738 ± 0.039
